T1: CAPN2 513-700 EF-hand_8 (domain begin residue: 513, domain end residue: 700), P17655
T1 chain: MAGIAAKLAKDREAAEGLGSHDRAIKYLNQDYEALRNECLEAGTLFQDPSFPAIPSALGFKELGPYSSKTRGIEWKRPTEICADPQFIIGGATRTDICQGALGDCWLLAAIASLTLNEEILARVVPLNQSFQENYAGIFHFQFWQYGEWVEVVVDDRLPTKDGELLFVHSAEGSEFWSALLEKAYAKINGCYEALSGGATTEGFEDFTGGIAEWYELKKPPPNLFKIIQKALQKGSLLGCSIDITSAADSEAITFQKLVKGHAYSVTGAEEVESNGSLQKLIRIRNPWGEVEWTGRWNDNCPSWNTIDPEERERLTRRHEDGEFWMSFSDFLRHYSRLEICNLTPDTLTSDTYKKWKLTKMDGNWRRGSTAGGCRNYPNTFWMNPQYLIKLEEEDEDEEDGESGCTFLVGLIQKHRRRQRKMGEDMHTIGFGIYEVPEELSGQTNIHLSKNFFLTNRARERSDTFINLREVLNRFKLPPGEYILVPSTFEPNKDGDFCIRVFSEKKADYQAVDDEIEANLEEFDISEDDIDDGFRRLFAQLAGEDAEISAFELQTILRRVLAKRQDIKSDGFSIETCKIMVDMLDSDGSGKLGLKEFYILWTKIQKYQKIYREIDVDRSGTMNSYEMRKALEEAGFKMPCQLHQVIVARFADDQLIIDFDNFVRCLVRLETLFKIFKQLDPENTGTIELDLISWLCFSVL

T2: BTN1A1 285-479 SPRY (domain begin residue: 285, domain end residue: 479), Q13410
T2 chain: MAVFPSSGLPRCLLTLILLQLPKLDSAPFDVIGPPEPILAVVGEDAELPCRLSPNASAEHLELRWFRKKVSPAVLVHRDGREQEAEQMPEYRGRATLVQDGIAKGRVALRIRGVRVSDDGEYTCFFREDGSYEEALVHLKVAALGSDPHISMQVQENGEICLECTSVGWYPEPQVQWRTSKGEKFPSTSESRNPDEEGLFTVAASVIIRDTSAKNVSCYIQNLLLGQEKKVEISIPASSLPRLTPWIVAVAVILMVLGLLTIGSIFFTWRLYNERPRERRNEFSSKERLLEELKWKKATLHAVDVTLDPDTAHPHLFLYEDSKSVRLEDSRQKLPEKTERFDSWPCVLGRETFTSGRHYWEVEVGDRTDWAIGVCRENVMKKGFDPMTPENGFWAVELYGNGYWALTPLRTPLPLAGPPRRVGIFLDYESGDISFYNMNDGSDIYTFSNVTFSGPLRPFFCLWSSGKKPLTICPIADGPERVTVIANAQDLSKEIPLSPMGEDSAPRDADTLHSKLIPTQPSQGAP

T3: CLTC 1-363 Clathrin_propel+Clathrin-link (domain begin residue: 1, domain end residue: 363), Q00610
T3 chain: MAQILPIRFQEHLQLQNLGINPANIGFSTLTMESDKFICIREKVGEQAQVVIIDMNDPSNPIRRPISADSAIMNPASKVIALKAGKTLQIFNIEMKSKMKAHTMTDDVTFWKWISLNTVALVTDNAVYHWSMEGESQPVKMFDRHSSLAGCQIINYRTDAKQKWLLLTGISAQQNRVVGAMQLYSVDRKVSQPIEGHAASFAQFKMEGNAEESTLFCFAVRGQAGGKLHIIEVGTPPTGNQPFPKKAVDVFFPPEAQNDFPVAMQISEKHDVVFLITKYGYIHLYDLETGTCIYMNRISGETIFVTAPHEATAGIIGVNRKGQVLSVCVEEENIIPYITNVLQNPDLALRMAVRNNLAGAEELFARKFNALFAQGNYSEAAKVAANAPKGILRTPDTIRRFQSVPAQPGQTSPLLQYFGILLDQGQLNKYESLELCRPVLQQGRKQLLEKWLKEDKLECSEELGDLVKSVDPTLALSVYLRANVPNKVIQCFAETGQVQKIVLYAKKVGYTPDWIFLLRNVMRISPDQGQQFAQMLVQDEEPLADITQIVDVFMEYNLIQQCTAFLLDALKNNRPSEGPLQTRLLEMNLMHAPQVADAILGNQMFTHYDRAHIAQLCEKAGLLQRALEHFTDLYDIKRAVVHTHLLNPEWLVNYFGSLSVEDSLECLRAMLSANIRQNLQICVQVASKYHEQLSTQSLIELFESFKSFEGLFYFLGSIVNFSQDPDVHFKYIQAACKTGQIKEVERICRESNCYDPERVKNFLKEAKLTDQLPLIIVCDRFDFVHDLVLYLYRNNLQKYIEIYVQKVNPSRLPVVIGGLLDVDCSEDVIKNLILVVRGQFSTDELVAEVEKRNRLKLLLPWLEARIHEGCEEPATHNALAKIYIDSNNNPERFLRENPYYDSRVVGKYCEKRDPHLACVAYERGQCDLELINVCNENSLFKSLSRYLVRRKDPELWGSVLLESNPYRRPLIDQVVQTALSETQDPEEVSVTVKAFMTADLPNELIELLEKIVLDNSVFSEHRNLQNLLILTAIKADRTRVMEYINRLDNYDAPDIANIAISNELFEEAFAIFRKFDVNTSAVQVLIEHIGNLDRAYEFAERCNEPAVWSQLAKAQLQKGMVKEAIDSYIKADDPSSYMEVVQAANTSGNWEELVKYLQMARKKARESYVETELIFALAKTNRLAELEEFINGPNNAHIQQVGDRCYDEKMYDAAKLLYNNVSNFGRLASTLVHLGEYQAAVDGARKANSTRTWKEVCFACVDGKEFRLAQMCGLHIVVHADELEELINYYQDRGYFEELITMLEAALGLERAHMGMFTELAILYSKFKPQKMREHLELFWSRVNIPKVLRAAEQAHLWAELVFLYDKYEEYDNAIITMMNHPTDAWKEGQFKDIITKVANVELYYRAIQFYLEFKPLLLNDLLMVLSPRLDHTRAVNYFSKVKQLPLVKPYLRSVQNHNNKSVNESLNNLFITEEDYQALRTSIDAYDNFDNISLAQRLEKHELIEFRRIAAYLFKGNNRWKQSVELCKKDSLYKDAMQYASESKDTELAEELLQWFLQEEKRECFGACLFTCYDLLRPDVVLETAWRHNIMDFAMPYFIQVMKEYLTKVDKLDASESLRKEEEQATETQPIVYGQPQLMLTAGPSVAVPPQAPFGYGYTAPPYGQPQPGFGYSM

T4: CAPNS1 1-268 EF-hand_8+EF-hand_5 (domain begin residue: 1, domain end residue: 268), P04632
T4 chain: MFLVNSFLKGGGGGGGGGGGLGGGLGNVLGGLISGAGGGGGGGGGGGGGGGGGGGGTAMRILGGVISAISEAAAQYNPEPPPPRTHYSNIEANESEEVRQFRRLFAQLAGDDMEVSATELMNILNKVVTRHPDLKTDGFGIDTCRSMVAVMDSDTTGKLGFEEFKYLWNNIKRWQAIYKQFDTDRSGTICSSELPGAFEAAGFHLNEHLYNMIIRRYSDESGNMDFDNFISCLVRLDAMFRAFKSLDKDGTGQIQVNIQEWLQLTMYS

T5: CD2BP2 256-341 GYF (domain begin residue: 256, domain end residue: 341), O95400
T5 chain: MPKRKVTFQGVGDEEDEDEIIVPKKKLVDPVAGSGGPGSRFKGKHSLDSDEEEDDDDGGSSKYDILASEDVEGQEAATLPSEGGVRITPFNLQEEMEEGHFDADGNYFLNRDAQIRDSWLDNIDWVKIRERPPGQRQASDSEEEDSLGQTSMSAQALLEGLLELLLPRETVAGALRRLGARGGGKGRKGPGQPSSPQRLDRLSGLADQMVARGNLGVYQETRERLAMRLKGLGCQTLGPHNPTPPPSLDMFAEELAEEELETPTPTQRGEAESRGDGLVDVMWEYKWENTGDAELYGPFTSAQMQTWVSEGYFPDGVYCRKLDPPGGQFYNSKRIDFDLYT

B1: unnamed (peptide)
chain: GWEPQWFPSEHLADGN
B2: unnamed (peptide)
chain: NWLFLDPDYYNVHWPS
B3: unnamed (peptide)
chain: WDAFVNDFMHEWSTFK
B4: unnamed (peptide)
chain: FDFWQAREYHMLNMMA
B5: unnamed (peptide)
chain: GMSPLIEWPEEWWWLD
B6: unnamed (peptide)
chain: LHSNLEEWLLEDLMMW
B7: unnamed (peptide)
chain: VNAHDMLEHWLYQDMI
B8: unnamed (peptide)
chain: WQATDYPQQPPPGWKE
B9: unnamed (peptide)
chain: TIPPGYFKWVGEVRDE
B10: unnamed (peptide)
chain: YQMQQWQFSPEIWLNM
B11: unnamed (peptide)
chain: VSYPLVDLSDWHMWTN
B12: unnamed (peptide)
chain: TAPPGYGARYMETPYV
B13: unnamed (peptide)
chain: SWDHWDEKMTSMVVFM
B14: unnamed (peptide)
chain: YQQDLVDFLWNDLYAF

Molecular target: CKS1B 1-79 CKS (domain begin residue: 1, domain end residue: 79), P61024
Test: phage ELISA signal ratio (GST-PRM binding over GST background); higher = stronger binding of peptide-phage to the PRM
Protocol: (§1)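 Phage-displayed random hexadecapeptides (Cys-free, flanked by invariant Gly linkers, fused to the M13 P8 major coat protein) were selected over 5 rounds against GST-fused human PRM domains. Individual clones from rounds 4-5 were tested by phage ELISA, and positive clones binding the target but not GST were sequenced. Values are the ELISA signal ratio of target over background (GST); the background signal is given separately.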

CKS1B 1-79 CKS (domain begin residue: 1, domain end residue: 79), P61024, sequence (P61024 whole entry): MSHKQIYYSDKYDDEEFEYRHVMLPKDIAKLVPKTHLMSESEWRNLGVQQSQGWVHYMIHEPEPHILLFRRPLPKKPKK

Binder | phage ELISA signal ratio
B1 | 7.45

Molecular target: CBX3 109-173 Chromo_shadow (domain begin residue: 109, domain end residue: 173), Q13185
Test: as above
Protocol: as §1

CBX3 109-173 Chromo_shadow (domain begin residue: 109, domain end residue: 173), Q13185, sequence (Q13185 whole entry): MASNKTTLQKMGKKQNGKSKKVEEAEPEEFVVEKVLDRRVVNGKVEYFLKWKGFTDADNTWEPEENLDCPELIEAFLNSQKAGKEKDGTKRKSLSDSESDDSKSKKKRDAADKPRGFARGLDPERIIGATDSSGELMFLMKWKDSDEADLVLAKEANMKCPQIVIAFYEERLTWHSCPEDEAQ

Binder | phage ELISA signal ratio
B2 | 3.29
B10 | 7.79

Molecular target: T1, CAPN2 513-700 EF-hand_8 (domain begin …
Test: as above
Protocol: as §1

Binder | phage ELISA signal ratio
B3 | 26.5

Molecular target: T2, BTN1A1 285-479 SPRY (domain begin …
Test: as above
Protocol: as §1

Binder | phage ELISA signal ratio
B4 | 10.3
B13 | 9.92

Molecular target: T3, CLTC 1-363 …
Test: as above
Protocol: as §1

Binder | phage ELISA signal ratio
B5 | 21
B11 | 20.8

Molecular target: T4, CAPNS1 1-268 EF-hand_8+EF-hand_5 …
Test: as above
Protocol: as §1

Binder | phage ELISA signal ratio
B6 | 18.9
B7 | 28.3
B14 | 22.7

Molecular target: T5, CD2BP2 256-341 GYF (domain begin …
Test: as above
Protocol: as §1

Binder | phage ELISA signal ratio
B8 | 18.9
B9 | 16.3
B12 | 16.9

From the supplement of paper PMC7724964
